# Experimental data from PubChem BioAssay AID1159580 (chemical genetic matrix, 2015).
# “And” between values parts separate entries of the source, which are not always exact repeats. Equal entries are not always repeated. About 2,000 (36%) of roughly 5,500 compounds were called active. Roughly 18% stayed inconclusive and do not appear here. The list shows a part of the results. A number with no mark means an inactive call. Cut-off read from the data, not from the text of the source: active = normalized growth mostly below about 0.91 (no sharp cut-off); inconclusive = no clear call, values can overlap the other calls; inactive = mostly above about 0.92.
# Test: chemical genetic growth profiling, strain panel (AID 1159580);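 note: tested at 20 µM; growth read once vehicle control cultures reached saturation at 30 °C; 1 = growth at the plate median or of vehicle wells; lower values mean less growth of the strain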
# Details: growth OD
compound,measurement,setting,value
NCCc1cnc[nH]1,normalized growth,"S. cerevisiae deletion strains, locus YJR066W, strain TOR1, hits give low values",0.985
same,normalized growth,"S. cerevisiae deletion strains, locus YJR075W, strain HOC1, hits give low values",1.01
same,normalized growth,"S. cerevisiae deletion strains, locus YKL009W, strain mrt4, hits give low values",1.01
same,normalized growth,"S. cerevisiae deletion strains, locus YKL068W, hits give low values",1.01
same,normalized growth,"S. cerevisiae deletion strains, locus YKL085W, strain MDH1 (second series), hits give low values",1.01
same,normalized growth,"S. cerevisiae deletion strains, locus YKL085W, strain MDH1, hits give low values",1.01
same,normalized growth,"S. cerevisiae deletion strains, locus YKL160W, strain elf1, hits give low values",1.02
same,normalized growth,"S. cerevisiae deletion strains, locus YKL190W, strain CNB1, hits give low values",0.978
same,normalized growth,"S. cerevisiae deletion strains, locus YKR001C, strain vps1, hits give low values",1.01
same,normalized growth,"S. cerevisiae deletion strains, locus YKR026C, strain gcn3, hits give low values",1.02
same,normalized growth,"S. cerevisiae deletion strains, locus YKR091W, strain srl3, hits give low values",1.02
same,normalized growth,"S. cerevisiae deletion strains, locus YLL001W, strain dnm1, hits give low values",1.02
same,normalized growth,"S. cerevisiae deletion strains, locus YLL026W, hits give low values",1.02
same,normalized growth,"S. cerevisiae deletion strains, locus YLL041C, strain sdh2, hits give low values",1.02
same,normalized growth,"S. cerevisiae deletion strains, locus YLR027C, strain aat2, hits give low values",1.01
same,normalized growth,"S. cerevisiae deletion strains, locus YLR039C, strain RIC1, hits give low values",1.05
same,normalized growth,"S. cerevisiae deletion strains, locus YLR058C, strain SHM2, hits give low values",1.01
same,normalized growth,"S. cerevisiae deletion strains, locus YLR102C, strain apc9, hits give low values",1.02
same,normalized growth,"S. cerevisiae deletion strains, locus YLR113W, strain HOG1, hits give low values",0.985
same,normalized growth,"S. cerevisiae deletion strains, locus YLR221C, strain rsa3, hits give low values",1.05
same,normalized growth,"S. cerevisiae deletion strains, locus YLR258W, strain gsy2, hits give low values",1.02
same,normalized growth,"S. cerevisiae deletion strains, locus YLR262C, strain YPT6 (second series), hits give low values",1.06
same,normalized growth,"S. cerevisiae deletion strains, locus YLR262C, strain YPT6, hits give low values",1
same,normalized growth,"S. cerevisiae deletion strains, locus YLR268W, strain sec22, hits give low values",1.02
same,normalized growth,"S. cerevisiae deletion strains, locus YLR320W, strain mms22, hits give low values",1.04
same,normalized growth,"S. cerevisiae deletion strains, locus YLR330W, strain CHS5, hits give low values",1.01
same,normalized growth,"S. cerevisiae deletion strains, locus YLR342W, strain FKS1 (second series), hits give low values",0.997
same,normalized growth,"S. cerevisiae deletion strains, locus YLR342W, strain FKS1, hits give low values",1.02
same,normalized growth,"S. cerevisiae deletion strains, locus YLR357W, strain rsc2, hits give low values",1
same,normalized growth,"S. cerevisiae deletion strains, locus YLR370C, strain arc18, hits give low values",1.01
same,normalized growth,"S. cerevisiae deletion strains, locus YLR371W, strain rom2, hits give low values",1
same,normalized growth,"S. cerevisiae deletion strains, locus YLR384C, strain iki3, hits give low values",1.02
same,normalized growth,"S. cerevisiae deletion strains, locus YLR418C, strain cdc73, hits give low values",1.04
same,normalized growth,"S. cerevisiae deletion strains, locus YML016C, strain PPZ1, hits give low values",1.01
same,normalized growth,"S. cerevisiae deletion strains, locus YML032C, strain rad52, hits give low values",1.01
same,normalized growth,"S. cerevisiae deletion strains, locus YML120C, strain ndi1, hits give low values",1.02
same,normalized growth,"S. cerevisiae deletion strains, locus YML124C, strain tub3, hits give low values",1.01
same,normalized growth,"S. cerevisiae deletion strains, locus YMR058W, strain fet3, hits give low values",1.02
same,normalized growth,"S. cerevisiae deletion strains, locus YMR078C, strain ctf18, hits give low values",1.02
same,normalized growth,"S. cerevisiae deletion strains, locus YMR125W, strain sto1, hits give low values",1.02
same,normalized growth,"S. cerevisiae deletion strains, locus YMR129W, hits give low values",1.02
same,normalized growth,"S. cerevisiae deletion strains, locus YMR205C, strain PFK2, hits give low values",1.04
same,normalized growth,"S. cerevisiae deletion strains, locus YMR223W, strain ubp8, hits give low values",1.03
same,normalized growth,"S. cerevisiae deletion strains, locus YMR231W, strain pep5, hits give low values",1.01
same,normalized growth,"S. cerevisiae deletion strains, locus YMR307W, strain GAS1, hits give low values",0.923 and 0.999
same,normalized growth,"S. cerevisiae deletion strains, locus YNL067W, strain RPL9B, hits give low values",0.995
same,normalized growth,"S. cerevisiae deletion strains, locus YNL071W, strain lat1, hits give low values",1.02
same,normalized growth,"S. cerevisiae deletion strains, locus YNL128W, strain TEP1, hits give low values",1
same,normalized growth,"S. cerevisiae deletion strains, locus YNL153C, strain GIM3, hits give low values",0.778 (active)
same,normalized growth,"S. cerevisiae deletion strains, locus YNL175C, strain NOP13, hits give low values",0.381 (active)
same,normalized growth,"S. cerevisiae deletion strains, locus YNL183C, strain NPR1, hits give low values",0.962
same,normalized growth,"S. cerevisiae deletion strains, locus YNL197C, strain WHI3, hits give low values",0.662 (active)
same,normalized growth,"S. cerevisiae deletion strains, locus YNL209W, strain ssb2, hits give low values",1.02
same,normalized growth,"S. cerevisiae deletion strains, locus YNL233W, strain BNI4, hits give low values",1.01
same,normalized growth,"S. cerevisiae deletion strains, locus YNL248C, strain rpa49, hits give low values",1.02
same,normalized growth,"S. cerevisiae deletion strains, locus YNL250W, strain rad50, hits give low values",1.05
same,normalized growth,"S. cerevisiae deletion strains, locus YNL271C, strain bni1, hits give low values",1.03
same,normalized growth,"S. cerevisiae deletion strains, locus YNL298W, strain CLA4, hits give low values",1.02
same,normalized growth,"S. cerevisiae deletion strains, locus YNL307C, strain MCK1, hits give low values",1.02
same,normalized growth,"S. cerevisiae deletion strains, locus YNL322C, strain KRE1 (second series), hits give low values",1.03
same,normalized growth,"S. cerevisiae deletion strains, locus YNR049C, strain mso1, hits give low values",1.04
same,normalized growth,"S. cerevisiae deletion strains, locus YNR052C, strain pop2, hits give low values",1.01
same,normalized growth,"S. cerevisiae deletion strains, locus YOL012C, strain htz1",1.37
same,normalized growth,"S. cerevisiae deletion strains, locus YOL147C, strain pex11, hits give low values",1.02
same,normalized growth,"S. cerevisiae deletion strains, locus YOR001W, strain rrp6, hits give low values",1.01
same,normalized growth,"S. cerevisiae deletion strains, locus YOR061W, strain CKA2, hits give low values",1.01
same,normalized growth,"S. cerevisiae deletion strains, locus YOR069W, strain VPS5, hits give low values",1
same,normalized growth,"S. cerevisiae deletion strains, locus YOR070C, strain gyp1, hits give low values",1.02
same,normalized growth,"S. cerevisiae deletion strains, locus YOR080W, strain dia2, hits give low values",1.01
same,normalized growth,"S. cerevisiae deletion strains, locus YOR083W, strain WHI5 (second series), hits give low values",0.582 (active)
same,normalized growth,"S. cerevisiae deletion strains, locus YOR083W, strain WHI5, hits give low values",1.03
same,normalized growth,"S. cerevisiae deletion strains, locus YOR106W, strain vam3, hits give low values",1
same,normalized growth,"S. cerevisiae deletion strains, locus YOR136W, strain idh2, hits give low values",1.02
same,normalized growth,"S. cerevisiae deletion strains, locus YOR144C, strain elg1, hits give low values",1.01
same,normalized growth,"S. cerevisiae deletion strains, locus YOR184W, strain ser1, hits give low values",1.02
same,normalized growth,"S. cerevisiae deletion strains, locus YOR231W, strain MKK1, hits give low values",1
same,normalized growth,"S. cerevisiae deletion strains, locus YOR265W, strain rbl2, hits give low values",1.02
same,normalized growth,"S. cerevisiae deletion strains, locus YOR270C, strain vph1, hits give low values",1.07
same,normalized growth,"S. cerevisiae deletion strains, locus YOR290C, strain snf2, hits give low values",0.969
same,normalized growth,"S. cerevisiae deletion strains, locus YOR316C, strain cot1, hits give low values",1.02
same,normalized growth,"S. cerevisiae deletion strains, locus YPL051W, strain arl3, hits give low values",1
same,normalized growth,"S. cerevisiae deletion strains, locus YPL078C, strain atp4, hits give low values",1.02
same,normalized growth,"S. cerevisiae deletion strains, locus YPL106C, strain sse1, hits give low values",1.03
same,normalized growth,"S. cerevisiae deletion strains, locus YPL240C, strain hsp82, hits give low values",1.01
same,normalized growth,"S. cerevisiae deletion strains, locus YPL241C, strain CIN2, hits give low values",1
same,normalized growth,"S. cerevisiae deletion strains, locus YPR119W, strain clb2, hits give low values",1.01
same,normalized growth,"S. cerevisiae deletion strains, locus YPR141C, strain kar3, hits give low values",1.01
same,normalized growth,"S. cerevisiae deletion strains, locus YPR163C, strain tif3, hits give low values",1.03
same,normalized growth,"S. cerevisiae deletion strains, locus YPR167C, strain met16, hits give low values",1.02
same,normalized growth,"S. cerevisiae deletion strains, strain wtn01, hits give low values",1.01
same,normalized growth,"S. cerevisiae strains, strain wild type, hits give low values",0.988
